Measurements as given in PubChem BioAssay (EPA / NIEHS).
Active and inactive are the calls of the source. Rule for the calls: active = hit-call score of the fitted dose curve at least 0.9, where 1 is the maximum; inactive = score below 0.9.

What follows are compounds tested against Hypoxia-inducible factor 1-alpha (Homo sapiens) (UniProt Q16665) (assay: ATG_HIF1a_CIS: Attagene CIS-FACTORIAL HepG2 Assay for human Hypoxia Inducible Factor 1 (HIF1A) (AID 2282951)). Conditions: HepG2 Attagene cis-factorial HIF1a reporter transcription; actives raise or lower the signal.
Procedure: ATG_CIS is a cell-based, multiplexed-readout assay that uses HepG2, a human liver cell line, with measurements taken at 24 hours after chemical dosing in a 24-well plate.ATG_HIF1a_CIS is one of 52 assay component(s) measured or calculated from the ATG_CIS assay. It is designed to make measurements of mRNA induction, a form of inducible reporter, as detected with fluorescence intensity signals by Reverse transcription polymerase chain reaction (RT-PCR) and Capillary electrophoresis technology.Data from the assay component ATG_HIF1a_CIS was analyzed into 1 assay endpoint. This assay endpoint, ATG_HIF1a_CIS, was analyzed with bidirectional fitting relative to DMSO as the negative control and baseline of activity. Using a type of inducible reporter, measures of mRNA for gain or loss-of-signal activity can be used to understand the reporter gene at the transcription factor-level as they relate to the gene HIF1A. Furthermore, this assay endpoint can be referred to as a primary readout, because this assay has produced multiple assay endpoints where this one serves a reporter gene function. To generalize the intended target to other relatable targets, this assay endpoint is annotated to the dna binding intended target family, where the subfamily is basic helix-loop-helix protein.
Human liver HepG2 cells are transiently transfected with multiple reporter transcription units (MRTUs) in 6-well plates using FuGene 6 reagent (Roche; 3 ml FuGene/1 mg DNA). The MRTU constructs are regulated by a cis-regulating element (promoter). […] A major difference between the CIS and TRANS system is that in CIS activities of endogenous TFs are measured, whereas the TRANS assay evaluates changes in activities of exogenous, chimeric NR-Gal4 proteins. […] At the end of 24 hour incubation, total RNA was isolated using TriZol reagent (Invitrogen). The isolated RNA is then reverse-transcribed using oligo(dT) primer and Mo-MLV reverse transcriptase (Invitrogen) with DNAse I (Ambion) treatment for 30 min. The one-tenth of the produced cDNA was amplified by PCR using Taq DNA polymerase (Invitrogen) and two reporter sequence-specific primers. The PCR products were fluorescently labeled by primer extension with 6-arboxyfluorescein (6-FAM) 5'-labeled reporter sequence-specific primer (2 min at 95 C, 20 s at 68 C and 10 min at 72 C) and these products were digested with 5U of HpaI (New England Biolabs) for 2h at 37 C. The fragments were purified using Qiaquick PCR columns (Qiagen), analyzed on an ABI 3130xL genetic analyzer (Applied Biosystems) with peak positions identified by using a set of X-rhodamine (ROX)-labeled MapMarker1000 molecular weight standards (BioVentures). The raw capillary electrophoresis data was processed using Attagraph software (Attagene).

Hypoxia-inducible factor 1-alpha (Homo sapiens), sequence (Q16665 whole entry, looked up): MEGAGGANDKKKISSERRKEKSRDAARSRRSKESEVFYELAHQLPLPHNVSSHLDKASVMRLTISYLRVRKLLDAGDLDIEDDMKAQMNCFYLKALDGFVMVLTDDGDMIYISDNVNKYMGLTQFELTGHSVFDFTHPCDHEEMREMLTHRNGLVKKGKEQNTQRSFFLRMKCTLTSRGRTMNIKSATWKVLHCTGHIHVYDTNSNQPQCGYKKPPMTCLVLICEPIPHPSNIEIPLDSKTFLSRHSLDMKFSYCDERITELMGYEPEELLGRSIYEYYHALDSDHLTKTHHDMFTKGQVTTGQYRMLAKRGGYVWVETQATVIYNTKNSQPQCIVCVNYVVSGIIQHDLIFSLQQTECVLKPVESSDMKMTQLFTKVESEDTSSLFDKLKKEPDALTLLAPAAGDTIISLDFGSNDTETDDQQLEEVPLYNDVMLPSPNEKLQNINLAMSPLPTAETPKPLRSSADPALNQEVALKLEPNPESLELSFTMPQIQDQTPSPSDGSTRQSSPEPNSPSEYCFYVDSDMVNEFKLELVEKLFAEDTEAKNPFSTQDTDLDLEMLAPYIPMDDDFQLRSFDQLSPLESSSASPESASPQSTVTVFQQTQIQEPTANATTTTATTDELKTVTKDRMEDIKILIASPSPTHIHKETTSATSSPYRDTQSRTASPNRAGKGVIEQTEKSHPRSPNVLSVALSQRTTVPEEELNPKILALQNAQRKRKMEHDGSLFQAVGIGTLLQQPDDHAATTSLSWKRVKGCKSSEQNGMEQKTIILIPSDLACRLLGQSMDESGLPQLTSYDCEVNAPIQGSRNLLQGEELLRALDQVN

outcome, inactive:
CCCCOCCOCCOCCOCCO
CC1(C)C(=O)N(Br)C(=O)N1Cl
CC(=O)/C=C/C1=C(C)CCCC1(C)C
CCCCCCCCCCCCN
CCCC[n+]1ccccc1
OCCCCCO
CCOC(=S)SSC(=S)OCC
Clc1cccc(Cl)n1
O=Cc1ccc(F)cc1
CCCC(=O)c1cc(O)c(O)cc1O
COc1ccc(OC)c(OC)c1
COc1nc(C)nc(N)n1
Nc1cccc(S(=O)(=O)c2cccc(N)c2)c1
CC(=O)Nc1ccc(CC(=O)O)cc1
c1ccc(CCCc2ccccn2)cc1
Cc1ccc(C=O)s1
O=C=NC1CCC(CC2CCC(N=C=O)CC2)CC1 (stereo not given)
O=C(O)CCCCCCCCCCC(=O)O
CC(C)(C#N)c1cc(Cn2cncn2)cc(C(C)(C)C#N)c1
O=C1O[C@@H]2[C@@H](O)[C@H](O)O[C@@H]2[C@H]1O
CC(C)c1cccc(O)c1
CCCCCCCCCOC(C)=O
COC(C(=O)O)c1ccccc1 (stereo not given)
Nc1ccc(F)c([N+](=O)[O-])c1
CC1=CCC2C(C1)C2(C)C (stereo not given)
C=CC[N+](C)(C)CC=C
Nc1cc(N)cc(C(=O)O)c1
CC(C)=CCCC(C)=CCCC(C)=CCO
CCCC1CCC(=O)O1 (stereo not given)
COc1cccc(OC)c1
CCCC/C=C\CCCCCCCCCC=O
O=C(O)Cc1cccc2ccccc12
BrC1CCC(Br)C(Br)CCC(Br)C(Br)CCC1Br (stereo not given)
C[Si](O[Si](C)(C)C)O[Si](C)(C)C
C=CCOc1nc(OCC=C)nc(OCC=C)n1
CCC(=O)OCc1ccccc1
COc1ccc(Cl)cc1C
C=C(C)C(=O)O
O=C(O)c1cccc(C(F)(F)F)c1
O=c1[nH]nnc2ccccc12
